Among the data in PubChem BioAssay (EPA / NIEHS) are outcome and AC50 values, retold here.

Read-out in assay [1]: Intercellular Adhesion Molecule 1 (ICAM1), ICAM1 (gene 3383)
The assay is described as follows: BSK_BE3C_ICAM1: BioMAP Diversity Plus: BE3C Assay for Intercellular Adhesion Molecule 1 (ICAM1) Biomarker Activity (AID 2284278).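 Note: cell-surface ICAM-1 protein level quantified by ELISA.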 Particulars: primary human bronchial epithelial cells. The essentials:
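Primary human bronchial epithelial cells were exposed to compound for 24 h, after which cell-surface ICAM-1 was quantified by ELISA. Activity was fitted in the gain-of-signal direction against DMSO as negative control and baseline.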

Read-out in assay [2]: Interferon-inducible T-cell alpha chemoattractant (ITAC), CXCL11 (gene 6373)
The assay can be described thus: BSK_BE3C_ITAC: BioMAP Diversity Plus: BE3C Assay for Interferon-inducible T-cell alpha chemoattractant (ITAC) Biomarker Activity (AID 2284279). Particulars: primary human bronchial epithelial cells. The method in brief:
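Steps: dose human bronchial epithelial cells with chemical; incubate 24 h; measure I-TAC by ELISA; fit endpoint in positive direction against DMSO control. Cytotoxicity was checked in parallel cultures by SRB staining at harvest.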

Read-out in assay [3]: Interleukin-8 (IL8), CXCL8 (gene 3576)
The assay can be described thus: BSK_BE3C_IL8: BioMAP Diversity Plus: BE3C Assay for Interleukin-8 (IL8) Biomarker Activity (AID 2284280). Particulars: primary human bronchial epithelial cells. The method in brief:
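Primary human bronchial epithelial cells (BE3C system) exposed 24 h; IL-8 measured by ELISA and fitted in positive direction versus DMSO. Overt cytotoxicity assessed by SRB total-protein staining in parallel cultures.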

Read-out in assay [4]: Epidermal growth factor receptor (EGFR), EGFR (gene 1956)
The assay can be described thus: BSK_BE3C_EGFR: BioMAP Diversity Plus: BE3C Assay for Epidermal growth factor receptor (EGFR) Biomarker Activity (AID 2284281). The following applies: primary human bronchial epithelial cells. The essentials:
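Human primary bronchial epithelial cells (BE3C system) dosed with chemicals; EGFR measured by ELISA at 24 h, fitted in the positive direction relative to DMSO. Cytotoxicity tracked in parallel cultures by SRB total-protein staining.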

Read-out in another assay: KRT18 (gene 3875)
The assay is described as follows: BSK_BE3C_Keratin818: BioMAP Diversity Plus: BE3C Assay for Keratin 818 Biomarker Activity (AID 2284282). The following applies: primary human bronchial epithelial cells. The method in brief: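 Human primary bronchial epithelial cells in the BE3C system were exposed to test chemical for 24 h, then Keratin 8/18 was quantified by ELISA. Activity was fitted in the positive direction against DMSO as negative control and baseline.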

Read-out in assay [5]: Plasminogen activator inhibitor-1 (PAI1), SERPINE1 (gene 5054)
The assay is described as follows: BSK_CASM3C_PAI1: BioMAP Diversity Plus: CASM3C Assay for Plasminogen activator inhibitor-1 (PAI1) Biomarker Activity (AID 2284284).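 Note: PAI-1 protein level measured by ELISA 24 h after dosing.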 The following applies: primary human coronary artery smooth muscle cells.

Read-out in assay [6]: Monocyte Chemoattractant Protein-1 (MCP1), CCL2 (gene 6347)
The assay can be described thus: BSK_hDFCGF_MCP1: BioMAP Diversity Plus: hDFCGF Assay for Monocyte Chemoattractant Protein-1 (MCP1) Biomarker Activity (AID 2284285). Particulars: primary human foreskin fibroblasts. The method in brief: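 Human foreskin fibroblasts (hDFCGF system) were exposed to compound and secreted MCP-1 was measured by ELISA after 24 hours. Activity was fitted relative to DMSO. Cytotoxicity was checked by SRB total-protein staining in parallel cultures.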

Read-out in assay [7]: Intercellular Adhesion Molecule 1 (ICAM1), ICAM1 (gene 3383)
The assay is described as follows: BSK_hDFCGF_ICAM1: BioMAP Diversity Plus: hDFCGF Assay for Intercellular Adhesion Molecule 1 (ICAM1) Biomarker Activity (AID 2284287). Particulars: primary human foreskin fibroblasts. The essentials:
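Primary human foreskin fibroblasts (hDFCGF system) dosed with chemical; ICAM-1 quantified by ELISA at 24 h relative to DMSO. Parallel SRB total-protein staining to assess overt cytotoxicity.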

Read-out in assay [8]: TIMP metallopeptidase inhibitor 2 (TIMP2), TIMP2 (gene 7077)
The assay can be described thus: BSK_hDFCGF_TIMP2: BioMAP Diversity Plus: hDFCGF Assay for TIMP metallopeptidase inhibitor 2 (TIMP2) Biomarker Activity (AID 2284289). The following applies: primary human foreskin fibroblasts. The method in brief:
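Primary human foreskin fibroblasts in the hDFCGF system, dosed for 24 h; TIMP-2 level measured by ELISA, fitted in the positive direction against DMSO; cytotoxicity checked in parallel by sulforhodamine B total protein staining.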

Read-out in assay [9]: urokinase Plasminogen Activator (uPA), PLAU (gene 5328)
The assay is described as follows: BSK_BF4T_uPA: BioMAP Diversity Plus: BF4T Assay for urokinase Plasminogen Activator (uPA) Biomarker Activity (AID 2284275). The following applies: primary human bronchial epithelial cells with fibroblasts. The method in brief: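 Co-culture of human bronchial epithelial cells and dermal fibroblasts; uPA quantified by ELISA 24 hours after dosing, fitted relative to DMSO. Parallel SRB total-protein staining assessed overt cytotoxicity.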

Read-out in assay [10]: Matrix Metallopeptidase 9 (MMP9), MMP9 (gene 4318)
The assay is described as follows: BSK_BF4T_MMP9: BioMAP Diversity Plus: BF4T Assay for Matrix Metallopeptidase 9 (MMP9) Biomarker Activity (AID 2284276). Particulars: primary human bronchial epithelial cells with fibroblasts. The essentials: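 Co-culture of human bronchial epithelial cells and dermal fibroblasts dosed for 24 h; MMP-9 quantified by ELISA and fitted upward versus DMSO. Cytotoxicity monitored in parallel cultures by SRB total-protein staining at the biomarker time point.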

Read-out in assay [11]: Interleukin-8 (IL8), CXCL8 (gene 3576)
The assay is described as follows: BSK_IMphg_IL8: BioMAP Diversity Plus: IMphg Assay for Interleukin-8 (IL8) Biomarker Activity (AID 2284277). The following applies: primary human endothelial cells with macrophages. The method in brief:
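Co-culture of human venular endothelial cells and macrophages exposed to chemicals for 24 h; IL-8 quantified by ELISA and compared against the DMSO baseline, with SRB total-protein staining in parallel cultures for cytotoxicity.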

Read-out in assay [12]: Vascular cell adhesion molecule 1 (VCAM1), VCAM1 (gene 7412)
The assay can be described thus: BSK_IMphg_VCAM1: BioMAP Diversity Plus: IMphg Assay for Vascular cell adhesion molecule 1 (VCAM1) Biomarker Activity (AID 2284286). Particulars: primary human endothelial cells with macrophages. The essentials:
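Human venular endothelial cells co-cultured with macrophages; VCAM-1 quantified by ELISA 24 h after dosing, fitted in the positive direction against DMSO. Cytotoxicity was checked in parallel cultures by SRB total-protein staining (0.1% SRB after 10% TCA fixation, 560 nm).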

Read-out in another assay: CD40, CD40 (gene 958)
The assay can be described thus: BSK_IMphg_CD40: BioMAP Diversity Plus: IMphg Assay for CD40 Biomarker Activity (AID 2284288). Particulars: primary human endothelial cells with macrophages. The method in brief:
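Venular endothelial cells co-cultured with macrophages (human primary), CD40 measured by ELISA 24 h after dosing. Positive-direction fit vs DMSO baseline; cytotoxicity tracked by SRB total-protein staining in parallel cultures.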

Read-out in assay [13]: Interleukin-1 alpha (IL1a), IL1A (gene 3552)
The assay is described as follows: BSK_IMphg_IL1a: BioMAP Diversity Plus: IMphg Assay for Interleukin-1 alpha (IL1a) Biomarker Activity (AID 2284290). Particulars: primary human endothelial cells with macrophages. The method in brief: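 Human venular endothelial cells co-cultured with macrophages, IMphg system. IL-1α is measured by ELISA 24 h after dosing and fitted in the positive direction against DMSO. Cytotoxicity is assessed by SRB staining of parallel cultures.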

Read-out in assay [14]: E-selectin (Homo sapiens) (UniProt P16581)
The assay is described as follows: BSK_IMphg_ESelectin: BioMAP Diversity Plus: IMphg Assay for Eselectin Biomarker Activity (AID 2284291). Particulars: primary human endothelial cells with macrophages. The method in brief: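 Human venular endothelial cell–macrophage co-culture, E-selectin measured by ELISA 24 h after chemical dosing. Signal fitted in the positive direction against DMSO as negative control and baseline.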

Assay [15] in a line: BSK_IMphg_SRB: Viability Assessment in the BioMAP Diversity Plus: IMphg Assay (AID 2284292).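 Note: measured one day after compound addition.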 The following applies: primary human endothelial cells with macrophages. The essentials:
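Human venular endothelial cells with macrophages, 24 h after chemical dosing; total protein by 0.1% SRB staining after 10% TCA fixation, read at 560 nm. Positive-direction fitting versus DMSO baseline.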

Read-out in assay [16]: Macrophage colony-stimulating factor (MCSF), CSF1 (gene 1435)
The assay is described as follows: BSK_IMphg_MCSF: BioMAP Diversity Plus: IMphg Assay for Macrophage colony-stimulating factor (MCSF) Biomarker Activity (AID 2284293). Particulars: primary human endothelial cells with macrophages. The essentials: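 Co-culture of human venular endothelial cells and macrophages, 24 hours of chemical exposure. M-CSF quantified by ELISA, with parallel SRB total-protein staining for cytotoxicity; activity fitted relative to DMSO.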

Read-out in assay [17]: Interleukin-10 (IL10), IL10 (gene 3586)
The assay is described as follows: BSK_IMphg_IL10: BioMAP Diversity Plus: IMphg Assay for Interleukin-10 (IL10) Biomarker Activity (AID 2284294). Particulars: primary human endothelial cells with macrophages. The method in brief: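 Human venular endothelial cells cocultured with macrophages, dosed 24 h; IL-10 measured by ELISA, activity relative to DMSO. Cytotoxicity assessed in parallel cultures by sulforhodamine B total-protein staining.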

Assay [18] can be described thus: BSK_IMphg_SRB.Mphg: Macrophage Viability Assessment in the BioMAP Diversity Plus: IMphg Assay (AID 2284295). Particulars: primary human endothelial cells with macrophages. The essentials: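 Venular endothelial cells co-cultured with macrophages, read 24 h after dosing. Total protein measured by 0.1% SRB staining after 10% TCA fixation, absorbance at 560 nm. Fitted in positive direction against DMSO baseline.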

The term AC50 denotes the concentration at which the activity in the assay is half-maximal.

Structures are written as SMILES. “And” between values parts separate entries of the source, which are not always exact repeats. Equal entries are not always repeated. Where a structure was tested more than once in an assay, its records may differ in their call. The source made the active and inactive calls. Rule for the calls: active = hit-call score of the fitted dose curve at least 0.9, where 1 is the maximum; inactive = score below 0.9.

Chain of E-selectin (Homo sapiens) (P16581 whole entry, looked up): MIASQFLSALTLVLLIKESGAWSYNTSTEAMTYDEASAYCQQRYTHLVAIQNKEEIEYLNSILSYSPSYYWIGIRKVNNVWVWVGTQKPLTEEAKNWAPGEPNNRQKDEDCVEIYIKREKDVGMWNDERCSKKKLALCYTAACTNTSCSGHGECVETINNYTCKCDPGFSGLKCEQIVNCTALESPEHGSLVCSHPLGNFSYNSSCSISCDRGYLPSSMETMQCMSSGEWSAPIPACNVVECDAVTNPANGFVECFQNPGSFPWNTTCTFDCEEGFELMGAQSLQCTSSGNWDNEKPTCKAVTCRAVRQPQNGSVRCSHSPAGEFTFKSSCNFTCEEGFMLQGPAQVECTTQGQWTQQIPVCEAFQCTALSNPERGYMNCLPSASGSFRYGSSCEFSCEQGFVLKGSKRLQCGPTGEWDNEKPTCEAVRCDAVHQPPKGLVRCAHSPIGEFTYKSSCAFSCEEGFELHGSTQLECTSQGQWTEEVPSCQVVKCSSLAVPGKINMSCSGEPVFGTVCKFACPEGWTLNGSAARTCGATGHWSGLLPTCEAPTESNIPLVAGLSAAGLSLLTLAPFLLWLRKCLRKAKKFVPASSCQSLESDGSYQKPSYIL

As for `CC(=O)c1ccc(C)cc1`, the outcome (in [1]; in [2]; in assay [3]; in assay [4]; in the assay with KRT18 (gene 3875); in assay [5]) was inactive. Besides, the outcome in [6], in assay [7] and in assay [8] was inactive.

On to `C=C(F)C(=O)OC(C(F)(F)F)C(F)(F)F`, for which the outcome in assay [9], in assay [10], in assay [11], in assay [1], in assay [2] and in [3] was inactive. Further, the result (in assay [4]; in the assay with KRT18 (gene 3875); in [5]; in assay [6]; in assay [12]; in assay [7]) was inactive. Further, the outcome with CD40, CD40 (gene 958) was “inactive”; in assay [8], “inactive”; in [13] it was “inactive”; in assay [14] it was “inactive”; in [15], “inactive”; in [16], “inactive”. The outcome in [17] and in [18] was inactive. Moreover, the AC50 in the assay with CD40, CD40 (gene 958) is 5.95 µM (active).

For `C=C(C)C(=O)OCCC(F)(F)C(F)(F)C(F)(F)C(F)(F)C(F)(F)C(F)(F)C(F)(F)C(F)(F)F`, the outcome in assay [9], in [10], in assay [11], in assay [1], in [2] and in [3] was inactive. The result (in assay [4]; with KRT18 (gene 3875); in [5]; in [6]; in assay [12]; in assay [7]) was inactive. The outcome in the assay with CD40, CD40 (gene 958) is “inactive”; in assay [8], “inactive”; in assay [13] it was “inactive”; in assay [14] it was “inactive”; in [15], “inactive”; in assay [16], “inactive”. For the same molecule, the result in [17] and in assay [18] was inactive. For the same molecule, the concentration at half-maximal activity (AC50) with CD40, CD40 (gene 958) is 2.53 µM (active).

Regarding `O=S(=O)(O)C(F)(F)C(F)(F)OC(F)(F)C(F)(F)F`, the outcome in assay [9], in assay [10], in [11], in assay [1], in [2] and in assay [3] was inactive. Further, the result (in assay [4]; with KRT18 (gene 3875); in assay [5]; in [6]; in assay [12]; in assay [7]) was inactive. Besides, the outcome with CD40, CD40 (gene 958) is “inactive”; in [8], “inactive”; in [13] it was “inactive”; in [14], “inactive”; in assay [15], “inactive”; in assay [16], “inactive”. In assay [18], the outcome was inactive. The concentration at half-maximal activity (AC50) in assay [11] is 41.7 µM (active); in assay [17], 47.8 µM (active) and 44.1 µM (active).

`O=C(O)C(F)(F)C(F)(F)C(F)(F)C(F)(F)C(F)(F)C(F)(F)C(F)(F)C(F)F`: the outcome in assay [9], in [10], in assay [11], in assay [1], in assay [2] and in assay [3] was inactive. The outcome (in [4]; with KRT18 (gene 3875); in [5]; in assay [6]; in [12]; in assay [7]) was inactive. For the same molecule, the outcome is “inactive” with CD40, CD40 (gene 958); “inactive” in [8]; “inactive” in assay [13]; “inactive” in [14]; “inactive” in assay [15]; “inactive” in assay [16]. Further, in assay [18], the result was inactive. In addition, the AC50 in assay [17] was 47.1 µM (active) and 57.5 µM (active).

On to `CCCO[Si](OCCC)(OCCC)OCCC`, for which the outcome (in assay [1]; in [2]; in assay [3]; in assay [4]; in the assay with KRT18 (gene 3875); in assay [5]) was inactive. For the same molecule, the outcome in assay [6], in [7] and in assay [8] was inactive.
